Inconclusive results are not listed. The source made the active and inactive calls. The calls were made as follows, unless noted: active = hit-call score of the fitted dose curve at least 0.9, where 1 is the maximum; inconclusive = response in the unintended direction; inactive = score below 0.9.

This passage reports outcome and AC50 results from PubChem BioAssay (EPA / NIEHS).

The nature of test [1]: ATG_GRE_CIS: Attagene CIS-FACTORIAL HepG2 Assay for human Glucocorticoid Response Elements (GRE) (AID 2282947; active = hit-call score of the fitted dose curve at least 0.9, where 1 is the maximum; inactive = score below 0.9). The following applies: HepG2 GRE cis-reporter, Attagene multiplex mRNA; actives raise or lower the signal. Summed up: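 Fluorescence intensity of reporter-specific cDNA fragments, separated by capillary electrophoresis, provides the signal. Constructs carry cis-regulating promoters in transiently transfected HepG2 liver cells; 24 h incubation; fitting is bidirectional against DMSO.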

Test [2] addresses Hepatocyte nuclear factor 6 (Homo sapiens) (UniProt Q9UBC0). The test can be described thus: ATG_HNF6_CIS: Attagene CIS-FACTORIAL HepG2 Assay for human Hepatocyte Nuclear Factor 6 (HNF6) (AID 2282952; active = hit-call score of the fitted dose curve at least 0.9, where 1 is the maximum; inactive = score below 0.9). The conditions noted are these: HepG2 Attagene cis-factorial HNF6 reporter transcription; actives raise or lower the signal. Summed up:
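Endogenous transcription factor activity in human HepG2 liver cells was captured through cis-regulated reporter constructs. After 24 h treatment, reporter mRNA was measured by RT-PCR with capillary electrophoresis, and activity was fitted in both directions relative to DMSO.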

Test [3] in a line: ATG_MRE_CIS: Attagene CIS-FACTORIAL HepG2 Assay for human Metal Responsive Element (MRE) (AID 2282954; active = hit-call score of the fitted dose curve at least 0.9, where 1 is the maximum; inactive = score below 0.9). The following applies: HepG2 MRE cis-reporter transcription, Attagene multiplex; actives raise or lower the signal. Summed up: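 Measured here is mRNA induction from an MRE cis-element reporter in HepG2 after 24 h, quantified by fluorescence of labelled RT-PCR products on capillary electrophoresis; gain- and loss-of-signal fits use DMSO as baseline.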

Test [4] can be described thus: ATG_TGFb_CIS: Attagene CIS-FACTORIAL HepG2 Assay for human Transforming Growth Factor (TGF) (AID 2282967; active = hit-call score of the fitted dose curve at least 0.9, where 1 is the maximum; inactive = score below 0.9). The conditions noted are these: HepG2 Attagene CIS TGFb reporter, mRNA transcription; actives raise or lower the signal. Summed up: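 Bidirectional fitting relative to DMSO gave the endpoint. Underlying data: reporter mRNA from HepG2 cells carrying transiently transfected cis-regulated reporter constructs, harvested 24 h after dosing and analyzed by RT-PCR and capillary electrophoresis.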

Test [5] deals with X-box-binding protein 1 (Homo sapiens) (UniProt P17861). Nature of the test: ATG_Xbp1_CIS: Attagene CIS-FACTORIAL HepG2 Assay for human X-box Binding Protein 1 (XBP1) (AID 2282972; active = hit-call score of the fitted dose curve at least 0.9, where 1 is the maximum; inactive = score below 0.9). The following applies: HepG2 XBP1 cis-element reporter, Attagene multiplex; actives raise or lower the signal. Summed up:
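Read-out: fluorescent reporter mRNA fragments resolved by capillary electrophoresis after RT-PCR. Human HepG2 liver cells carried transfected cis-promoter reporter units and were exposed to chemicals for 24 hours. Gain or loss of signal fitted relative to DMSO baseline.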

Test [6] deals with Hepatocyte nuclear factor 4-alpha (Homo sapiens) (UniProt P41235). The test can be described thus: ATG_HNF4a_TRANS: Attagene TRANS-FACTORIAL HepG2 Assay for human Hepatocyte Nuclear Factor 4 alpha (HNF4a) (AID 2282982). The following applies: HepG2 HNF4a transactivation reporter, mRNA readout. Summed up: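 Endpoint reflects transcriptional activation of a GAL4-UAS reporter by an HNF4a-GAL4 chimera in transfected HepG2 cells, 24 h post-dosing. Fluorescence from RT-PCR products separated by capillary electrophoresis; DMSO baseline.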

The nature of test [7]: ATG_M_06_TRANS: Attagene TRANS-FACTORIAL HepG2 Assay for M06 Transcription Factor (Internal Marker) (AID 2282983). The following applies: HepG2 Attagene TRANS M06 internal marker reporter. Summed up: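 Human liver HepG2 cells bearing transiently transfected chimeric NR-GAL4 reporter units were treated with chemicals for 24 h. Total RNA was reverse-transcribed, reporter sequences amplified and labelled, then quantified by capillary electrophoresis. Activity was fitted upward relative to DMSO.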

Test [8] in a line: TOX21_p53_BLA_p2_viability: Viability Assessment in the Tox21 HCT-116 p53 Agonism Beta-lactamase Assay, Phase 2 (AID 2283591).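 Also: compound exposure lasted 16 h at 37 °C; actives lower the ATP signal meaning cytotoxicity.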 Summed up:
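HCT116 p53-bla cells, 4000/well, dosed after 5 h plating (217-fold dilution of DMSO stocks) and incubated 16 h at 37C. Viability taken as cellular ATP by CellTiter-Glo luminescence after 30 min RT; signal loss marks cytotoxicity.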

In test [9] the target is Cellular tumor antigen p53 (Homo sapiens) (UniProt P04637). Nature of the test: TOX21_p53_BLA_p2_ratio: Tox21 HCT-116 p53 Agonism Beta-lactamase Assay, Ratio, Phase 2 (AID 2283592). Summed up: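 Cleaved-to-uncleaved substrate ratio (460 vs 530 nm) measured in HCT116 cells with an inducible beta-lactamase reporter linked to p53 activity. Compounds incubated 16 h at 37C before 2 h room-temperature CCF4-AM loading.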

Test [10] has the same target. The test can be described thus: TOX21_p53_BLA_p3_ratio: Tox21 HCT-116 p53 Agonism Beta-lactamase Assay, Ratio, Phase 3 (AID 2283596). Summed up:
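Cells were seeded at 4000/well, rested 5 h at 37C, then dosed with DMSO compound solutions (217-fold dilution) for 16 h. CCF4-AM substrate was loaded for 2 h at room temperature, and the 460/530 nm emission ratio was fitted for gain of signal versus DMSO.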

For test [11] the target is unchanged. The test can be described thus: TOX21_p53_BLA_p5_ratio: Tox21 HCT-116 p53 Agonism Beta-lactamase Assay, Ratio, Phase 5 (AID 2283599). Summed up:
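HCT-116 p53-bla cells (4000/well) plated 5 h, dosed with compound (217-fold DMSO dilution) for 16 h at 37 C; CCF4-AM substrate 2 h at room temperature. Activity is the 460/530 nm emission ratio (405 nm excitation), fitted in gain-of-signal direction versus DMSO.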

Test [12] is described as follows: TOX21_p53_BLA_p5_viability: Viability Assessment in the Tox21 HCT-116 p53 Agonism Beta-lactamase Assay, Phase 5 (AID 2283600). Summed up:
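Viability is taken from cellular ATP content, measured by luciferase luminescence in the same wells after the beta-lactamase ratio read. Cells are seeded at 4000 per well and exposed to DMSO-dissolved compounds, diluted 217-fold, for 16 h.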

Test [13] concerns the target Cellular tumor antigen p53 (Homo sapiens) (UniProt P04637). Nature of the test: TOX21_p53_BLA_p4_ratio: Tox21 HCT-116 p53 Agonism Beta-lactamase Assay, Ratio, Phase 4 (AID 2283601). Summed up: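 HCT-116 p53 beta-lactamase reporter cells (4000/well) preincubated 5 h, then compound (217-fold dilution of DMSO stock) for 16 h at 37C. CCF4-AM substrate added 2 h at room temperature; 460/530 nm emission ratio fitted upward versus DMSO.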

Test [14] addresses Retinoic acid receptor alpha (Homo sapiens) (UniProt P10276). Nature of the test: ATG_DR5_RAR_CIS: Attagene CIS-FACTORIAL HepG2 Assay for human Retinoic Acid Receptor Alpha (RARE), DR5 submotif (AID 2282934; active = hit-call score of the fitted dose curve at least 0.9, where 1 is the maximum; inactive = score below 0.9;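 as to AC50: reporter responds to endogenous RAR alpha beta and gamma in HepG2 not RARA alone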). The following applies: HepG2 Attagene cis-factorial RARE DR5 reporter, mRNA; actives raise or lower the signal. Summed up: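 HepG2 cells transiently transfected with multiplexed reporter units; DR5 cis-element drives reporter through endogenous transcription factors. After 24 h dosing, reporter mRNA quantified by RT-PCR, fluorescent labeling, HpaI digestion and capillary electrophoresis; bidirectional fitting versus DMSO.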

A short description of test [15]: ATG_M_19_CIS: Attagene CIS-FACTORIAL HepG2 Assay for M19 Transcription Factor (Internal Marker) (AID 2282939; active = hit-call score of the fitted dose curve at least 0.9, where 1 is the maximum; inactive = score below 0.9). The conditions noted are these: HepG2 Attagene CIS-FACTORIAL M19 internal marker reporter; actives raise or lower the signal. Summed up:
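Signals come from fluorescence of labelled reporter-specific PCR fragments resolved by capillary electrophoresis, following 24 h treatment of HepG2 cells transfected with cis-promoter reporter units; activity was fitted in both directions relative to DMSO.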

Test [16] can be described thus: ATG_PBREM_CIS: Attagene CIS-FACTORIAL HepG2 Assay for human Phenobarbital-responsive Enhancer Module (PBREM) (AID 2282955; active = hit-call score of the fitted dose curve at least 0.9, where 1 is the maximum; inactive = score below 0.9). The conditions noted are these: HepG2 PBREM cis-reporter, Attagene multiplexed transcription; actives raise or lower the signal. Summed up: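 Endogenous transcription factor activity was read from reporter transcripts in transiently transfected human HepG2 liver cells after 24 h dosing. RT-PCR products were fluorescently labelled, HpaI-cut and sized by capillary electrophoresis; activity fitted bidirectionally against DMSO baseline.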

Test [17] is described as follows: ATG_NF_kB_CIS: Attagene CIS-FACTORIAL HepG2 Assay for human Nuclear Factor Kappa B (NF-kB) (AID 2282991; active = hit-call score of the fitted dose curve at least 0.9, where 1 is the maximum; inactive = score below 0.9). The following applies: HepG2 Attagene cis-factorial NF-kB reporter mRNA; actives raise or lower the signal. Summed up: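 Readout is reporter transcript level, gain or loss versus DMSO, measured 24 h post-dose via RT-PCR, fluorescent labelling and capillary electrophoresis. Human HepG2 liver cells carried transiently transfected CIS reporter constructs reflecting endogenous factors.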

The nature of test [18]: ATG_M_32_TRANS: Attagene TRANS-FACTORIAL HepG2 Assay for M32 Transcription Factor (Internal Marker) (AID 2282984).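 As to outcome: transcript level of a background control reporter unit measured by RT-PCR and capillary electrophoresis.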 The conditions noted are these: HepG2 Attagene TRANS M32 internal marker reporter. Summed up:
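Internal-marker readout from a multiplexed transcription reporter panel. HepG2 cells were transfected with GAL4-UAS reporter units, treated 24 hours, and reporter transcript levels determined by fluorescence after RT-PCR and capillary separation.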

In test [19] the target is Retinoic acid receptor RXR-alpha (Homo sapiens) (UniProt P19793). The test can be described thus: ATG_RXRa_TRANS: Attagene TRANS-FACTORIAL HepG2 Assay for human Retinoid X Receptor alpha (RXRa) (AID 2283012). Summed up:
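Measures exogenous chimeric NR-GAL4 activity in transfected HepG2 liver cells after 24 h of dosing. Induced reporter mRNA was detected by RT-PCR with capillary electrophoresis, and gain of signal was analysed against DMSO.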

The target of test [20] is human Retinoid X Receptor beta (RXRb), RXRB (gene 6257) (UniProt P28702). The test can be described thus: ATG_RXRb_TRANS: Attagene TRANS-FACTORIAL HepG2 Assay for human Retinoid X Receptor beta (RXRb) (AID 2283013). Summed up:
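Chimeric receptor-Gal4 activity was assessed in transiently transfected human HepG2 cells after 24 h exposure. Transcripts from GAL4-UAS reporters were quantified by fluorescent RT-PCR and capillary electrophoresis, with DMSO as negative control and baseline.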

Hepatocyte nuclear factor 6 (Homo sapiens), sequence (Q9UBC0 whole entry, looked up): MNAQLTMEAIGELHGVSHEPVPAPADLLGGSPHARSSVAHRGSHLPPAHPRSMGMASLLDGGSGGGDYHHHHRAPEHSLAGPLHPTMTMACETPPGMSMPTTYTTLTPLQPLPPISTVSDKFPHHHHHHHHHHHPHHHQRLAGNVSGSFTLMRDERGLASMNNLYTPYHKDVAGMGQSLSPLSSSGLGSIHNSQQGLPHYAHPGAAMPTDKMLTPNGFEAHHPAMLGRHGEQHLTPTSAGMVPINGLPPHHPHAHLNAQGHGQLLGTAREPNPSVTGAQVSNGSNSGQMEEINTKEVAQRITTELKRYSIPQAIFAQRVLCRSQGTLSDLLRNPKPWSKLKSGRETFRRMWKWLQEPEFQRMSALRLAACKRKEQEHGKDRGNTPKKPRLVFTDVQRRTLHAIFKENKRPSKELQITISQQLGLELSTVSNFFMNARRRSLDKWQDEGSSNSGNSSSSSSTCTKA
Cellular tumor antigen p53 (Homo sapiens), sequence (P04637 whole entry, looked up): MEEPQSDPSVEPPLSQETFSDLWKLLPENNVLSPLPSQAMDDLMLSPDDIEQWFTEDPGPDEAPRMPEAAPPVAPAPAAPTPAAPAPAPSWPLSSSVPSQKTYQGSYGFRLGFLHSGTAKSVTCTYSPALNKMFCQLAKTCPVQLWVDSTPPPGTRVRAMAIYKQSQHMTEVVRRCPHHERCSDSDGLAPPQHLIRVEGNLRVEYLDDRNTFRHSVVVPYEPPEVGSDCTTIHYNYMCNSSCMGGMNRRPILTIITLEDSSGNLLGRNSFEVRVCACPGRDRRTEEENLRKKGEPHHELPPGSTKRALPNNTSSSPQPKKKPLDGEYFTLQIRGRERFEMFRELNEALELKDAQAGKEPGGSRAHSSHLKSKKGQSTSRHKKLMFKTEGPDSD
X-box-binding protein 1 (Homo sapiens), sequence (P17861 whole entry, looked up, the tested form may be a part): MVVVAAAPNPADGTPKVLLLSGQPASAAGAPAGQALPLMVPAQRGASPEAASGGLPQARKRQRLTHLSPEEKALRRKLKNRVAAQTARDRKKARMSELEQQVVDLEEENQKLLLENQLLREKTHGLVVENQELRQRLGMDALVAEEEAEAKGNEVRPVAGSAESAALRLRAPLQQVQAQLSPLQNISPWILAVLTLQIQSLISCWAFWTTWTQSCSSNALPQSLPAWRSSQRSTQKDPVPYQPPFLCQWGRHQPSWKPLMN
Retinoic acid receptor alpha (Homo sapiens), sequence (P10276 whole entry, looked up): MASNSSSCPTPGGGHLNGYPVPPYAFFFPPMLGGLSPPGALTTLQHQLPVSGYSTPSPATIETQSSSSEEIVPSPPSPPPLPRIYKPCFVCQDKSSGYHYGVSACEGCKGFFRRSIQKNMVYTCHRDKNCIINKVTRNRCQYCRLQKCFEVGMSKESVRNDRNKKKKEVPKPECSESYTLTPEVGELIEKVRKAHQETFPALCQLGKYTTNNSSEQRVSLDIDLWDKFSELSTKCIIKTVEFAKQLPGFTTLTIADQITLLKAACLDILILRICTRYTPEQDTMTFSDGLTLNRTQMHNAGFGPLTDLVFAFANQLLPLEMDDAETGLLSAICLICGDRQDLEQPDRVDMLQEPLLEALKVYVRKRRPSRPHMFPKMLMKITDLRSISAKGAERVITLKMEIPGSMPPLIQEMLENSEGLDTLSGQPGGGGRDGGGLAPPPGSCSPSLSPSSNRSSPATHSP
Retinoic acid receptor RXR-alpha (Homo sapiens), sequence (P19793 whole entry, looked up, the tested form may be a part): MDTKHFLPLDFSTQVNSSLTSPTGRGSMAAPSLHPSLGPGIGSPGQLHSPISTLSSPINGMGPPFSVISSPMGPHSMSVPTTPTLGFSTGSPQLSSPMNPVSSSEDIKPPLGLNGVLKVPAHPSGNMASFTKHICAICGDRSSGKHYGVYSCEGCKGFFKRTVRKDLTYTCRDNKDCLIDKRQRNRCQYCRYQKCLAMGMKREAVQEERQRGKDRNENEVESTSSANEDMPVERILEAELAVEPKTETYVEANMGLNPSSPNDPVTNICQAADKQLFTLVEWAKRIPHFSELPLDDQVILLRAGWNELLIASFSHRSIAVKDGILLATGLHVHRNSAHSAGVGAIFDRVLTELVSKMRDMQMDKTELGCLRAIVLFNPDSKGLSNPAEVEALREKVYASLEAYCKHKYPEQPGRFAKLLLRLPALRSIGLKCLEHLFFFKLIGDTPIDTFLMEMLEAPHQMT
human Retinoid X Receptor beta (RXRb), RXRB (gene 6257), sequence (P28702 whole entry, looked up, the tested form may be a part): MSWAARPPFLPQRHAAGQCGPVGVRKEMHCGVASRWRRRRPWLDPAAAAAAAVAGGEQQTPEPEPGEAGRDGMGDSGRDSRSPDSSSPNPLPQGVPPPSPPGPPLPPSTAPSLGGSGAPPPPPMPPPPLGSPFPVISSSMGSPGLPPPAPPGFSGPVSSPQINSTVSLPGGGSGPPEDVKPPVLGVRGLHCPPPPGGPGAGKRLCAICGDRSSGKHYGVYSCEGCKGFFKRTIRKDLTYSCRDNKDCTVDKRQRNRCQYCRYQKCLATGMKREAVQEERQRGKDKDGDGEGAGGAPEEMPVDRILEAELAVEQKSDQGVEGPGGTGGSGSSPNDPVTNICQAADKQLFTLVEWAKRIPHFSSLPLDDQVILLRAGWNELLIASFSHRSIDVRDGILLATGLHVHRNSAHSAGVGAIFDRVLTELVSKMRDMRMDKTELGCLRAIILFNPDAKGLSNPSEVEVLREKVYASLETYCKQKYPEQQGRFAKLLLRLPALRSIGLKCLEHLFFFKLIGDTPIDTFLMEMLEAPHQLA
Hepatocyte nuclear factor 4-alpha (Homo sapiens), sequence (P41235 whole entry, looked up, the tested form may be a part): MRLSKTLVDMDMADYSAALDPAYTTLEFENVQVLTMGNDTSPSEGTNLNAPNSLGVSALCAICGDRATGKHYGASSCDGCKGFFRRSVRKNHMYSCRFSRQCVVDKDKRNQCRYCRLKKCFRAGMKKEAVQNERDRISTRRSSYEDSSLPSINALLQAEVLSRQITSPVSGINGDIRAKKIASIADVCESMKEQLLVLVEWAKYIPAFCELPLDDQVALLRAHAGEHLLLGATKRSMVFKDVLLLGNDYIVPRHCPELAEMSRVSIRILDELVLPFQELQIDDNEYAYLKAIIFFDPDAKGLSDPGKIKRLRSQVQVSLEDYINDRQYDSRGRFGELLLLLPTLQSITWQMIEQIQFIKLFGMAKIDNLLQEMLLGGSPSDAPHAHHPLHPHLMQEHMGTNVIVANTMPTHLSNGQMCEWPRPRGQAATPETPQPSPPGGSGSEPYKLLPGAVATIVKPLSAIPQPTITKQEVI

Consider `CC1(C)S[C@@H]2[C@H](NC(=O)[C@H](N)c3ccccc3)C(=O)N2[C@H]1C(=O)O`, for which the molecule was classed as inactive in test [1], in [2], in test [3], in test [4], in test [5] and in test [6]. The molecule was classed as inactive in [7], in [8], in test [9], in test [10], in [11] and in test [12]. In [13], the outcome was inactive.
Regarding `CC(C)CC(=O)O`, the outcome in test [14], in test [15], in [1], in test [2], in test [16] and in test [4] was inactive. The call in test [5], in test [6], in test [7], in test [17], in test [8] and in [9] was inactive. In addition, the outcome in test [10], in [11] and in [13] was inactive.
As for `CC(C)n1c(/C=C/[C@@H](O)C[C@@H](O)CC(=O)O)c(-c2ccc(F)cc2)c2ccccc21`, the molecule was classed as inactive in test [15], in test [1], in [4], in test [7], in test [18] and in test [19]. The result in test [20], in test [8], in test [9], in [10], in [11] and in [12] was inactive. Also, the result in [13] was inactive.
As for `CCCCCCCCCCCCCC`, the result in [15], in test [2], in test [3], in test [16], in test [4] and in [5] was inactive. In addition, the result in [7], in [18], in test [17], in test [19], in [20] and in test [8] was inactive. Further, the outcome in [10], in [11] and in [13] was inactive.
`C=C(C)C(=O)OCCCCCC`: the molecule was called inactive in test [14], in test [15], in test [1], in [2], in test [3] and in [4]. In addition, the outcome in test [6], in test [7], in [18], in test [17], in test [19] and in test [8] was inactive. Besides, the outcome in [9], in test [11] and in test [13] was inactive.
With `CC1=C(CC=O)C(C)(C)CCC1`, the molecule was classed as inactive in test [15], in test [2], in test [3], in test [4], in [5] and in [7]. The outcome in test [18], in test [17], in [19], in test [8], in test [9] and in test [10] was inactive. The outcome in test [11], in [12] and in test [13] was inactive.
Turning to `CN(C)c1ccc(C(c2ccccc2)c2ccc(N(C)C)cc2)cc1`, the outcome in [15], in test [16], in test [5], in test [6], in [18] and in test [17] was inactive. Besides, the molecule was classed as inactive in test [19], in [20], in test [8], in [9], in [10] and in [11]. The call in [12] and in [13] was inactive.
Usually AC50 stands for the concentration at which the activity in the assay is half-maximal. Regarding `CCCCCCCCCCCCCCCCCC[N+](C)(C)C`, the AC50 was 42.5 µM (active) in test [14]; 40.1 µM (active) in test [3]; 45.4 µM (active) in test [16]; 37.3 µM (active) in [6]; 16.2 µM (active) in [18]; 3.31 µM (active) in test [17]. The AC50 is 46.2 µM (active) in test [8]; 73.2 µM (active) in test [9]; 72.7 µM (active) in test [10]; 75 µM (active) in test [11]; 62.8 µM (active) in test [12]; 75.3 µM (active) in test [13]. Moreover, the molecule was classed as inactive in test [15], in [1], in [7] and in [19].
As for `CC(=O)c1nccs1`, the molecule was called inactive in test [14], in [15], in test [1], in test [2], in [3] and in test [16]. For the same molecule, the molecule was called inactive in [4], in test [6], in [18], in [20], in test [9] and in test [10]. For the same molecule, the outcome in [11] and in test [13] was inactive.
